Reference: PubChem BioAssay (EPA / NIEHS)
Active and inactive are the calls of the source. Rule for the calls: active = hit-call score of the fitted dose curve at least 0.9, where 1 is the maximum; inactive = score below 0.9.

Read-out: Interleukin-1 alpha (IL1a), IL1A (gene 3552)
Test: BSK_KF3CT_IL1a: BioMAP Diversity Plus: KF3CT Assay for Interleukin-1 alpha (IL1a) Biomarker Activity (AID 2283070)
Details: primary human keratinocytes with fibroblasts; actives raise or lower the signal
Protocol: BSK_KF3CT is a cell-based, multiplexed-readout assay that uses keratinocytes and foreskin fibroblasts, a human skin primary cell co-culture, with measurements taken at 24 hours after chemical dosing in a 96-well plate.BSK_KF3CT_IL1a is an assay component measured in the BSK_KF3CT assay. It measures IL-1a antibody related to regulation of gene expression using ELISA technology.Data from the assay component BSK_KF3CT_IL1a was analyzed into 1 assay endpoint. This assay endpoint, BSK_KF3CT_IL1a, was analyzed with bidirectional fitting relative to DMSO as the negative control and baseline of activity. Using a type of binding reporter, gain or loss-of-signal activity can be used to understand changes in the signaling as they relate to the gene IL1A. Furthermore, this assay endpoint can be referred to as a primary readout, because this assay has produced multiple assay endpoints where this one serves a signaling function. To generalize the intended target to other relatable targets, this assay endpoint is annotated to the cytokine intended target family, where the subfamily is interleukins.
The levels of cell surface (or secreted, indicated by the prefix "s") biomarker endpoints were measured by ELISA. Overt cytotoxicity to cells in confluent adherent cultures (all systems other than the BT system) was assessed by measuring total protein levels using sulforhodamine B (SRB) staining in parallel cultures at the time of biomarker measurements, indicated as SRB endpoints. For proliferation assays for adherent cell types, individual cell types are cultured at sub-confluence and relative cell numbers quantified by SRB staining at time points optimized for each system (48 h: 3C and CASM3C systems; 72 h: BT and HDF3CGF systems; 96 h: SAg system). SRB was performed by staining cells with 0.1% SRB after fixation with 10% TCA and reading wells at 560 nm.Viability and proliferation of PBMC (T cells) was quantified by Alamar Blue reduction for the SAg and BT systems. For PBMC viability (referred to as PBMC Cytotoxicity within the assay endpoint names), cells were plated (75,000/well in a 96-well plate) and then chemical samples added for 1 h before addition of activators, SEB and TSST-1 (20 ng/mL final concentration each). Cells were incubated for 90 h. Then, Alamar Blue (20 uL/well) (Invitrogen, Cat DAL1100) was added for 6 h, and the plates were read with a fluorescence microplate reader at 546/580 nm (excitation/emission). For PBMC proliferation, cells were plated and activated as above but incubated for only 16 h prior to addition of Alamar Blue. Plates were read after 6 h.

Row | Compound | outcome | AC50
1 | CCc1nc(N)nc(N)c1-c1ccc(Cl)cc1 | inactive | –
2 | Oc1ccccc1O | – | 4.75 µM (active)
3 | C#CC(O)C(CC)CCCC (stereo not given) | inactive | –
4 | O=C1c2c(O)cccc2Cc2cccc(O)c21 | – | 18.9 µM (active)
5 | Cc1ccc(-c2cc(C(F)(F)F)nn2-c2ccc(S(N)(=O)=O)cc2)cc1 | inactive | –
6 | NC1CCCCC1 | inactive | –
7 | Oc1ccc(O)cc1 | inactive | –
8 | CCCCC(CC)COP(=O)(OCC(CC)CCCC)OCC(CC)CCCC (stereo not given) | inactive | –
9 | CS(=O)(=O)c1ccc([C@@H](C[C@H]2CCC(=O)C2)C(=O)Nc2cnccn2)cc1Cl | inactive | –
10 | Cc1ccc(C(C)(C)C)c(O)c1 | inactive | –
11 | CCCCC(CC)CO (stereo not given) | inactive | –
12 | CC(COCC(C)OC(=O)c1ccccc1)OC(=O)c1ccccc1 (stereo not given) | inactive | –
13 | CCCCOC(=O)CCCCC(=O)OCCCC | inactive | –
14 | COC(=O)CCC(=O)OC | inactive | –
15 | CO[C@@H]1COCC[C@@H]1N[C@@H]1CC[C@@](C(=O)N2CCc3ncc(C(F)(F)F)cc3C2)(C(C)C)C1 | inactive | –
16 | c1ccc2occc2c1 | inactive | –
17 | Nc1nc(=S)c2[nH]cnc2[nH]1 | inactive | –
18 | O=C1OC(c2ccc(O)cc2)(c2ccc(O)cc2)c2ccccc21 | – | 28.8 µM (active)
19 | O=C(O)CC(O)(CC(=O)O)C(=O)O | inactive | –
20 | NC=O | inactive | –

Row | Compound | outcome | AC50
21 | CC(=O)CC(c1ccccc1)c1c(O)c2ccccc2oc1=O (stereo not given) | inactive | –
22 | CC(=O)OCC(COC(C)=O)OC(C)=O | inactive | –
23 | CC1(C)C(=O)NC(=O)N1CO | inactive | –
24 | CC(N)=O | inactive | –
25 | C=CCc1ccc(OC)c(OC)c1 | inactive | –
26 | Cc1c(C)c2c(c(C)c1O)CCC(C)(COc1ccc(CC3SC(=O)NC3=O)cc1)O2 (stereo not given) | – | 29.5 µM (active)
27 | NCCOCCOCCN | inactive | –
28 | NC(=Nc1ccccc1)Nc1ccccc1 | inactive | –
29 | CCOCCOCCO | inactive | –
30 | CCc1cc(C2=C(C(=O)O)N(c3ccccc3C(F)(F)F)S(=O)(=O)c3ccccc32)cc2c1OCO2 | inactive | –
31 | CC(C)(O)c1ccc(CNC(=O)c2cccnc2Oc2ccc(F)cc2)cc1 | inactive | –
32 | CCCCC(CC)COC(=O)CCCCCCCC(=O)OCC(CC)CCCC (stereo not given) | inactive | –
33 | O=C1NC(=O)C(c2ccccc2)(c2ccccc2)N1 | inactive | –
34 | CC(=O)O | inactive | –
35 | O=C(O)c1cccnc1 | inactive | –
36 | O=C(O)CN(CC(=O)O)CC(=O)O | inactive | –
37 | CC(C)c1cccc(C(C)C)c1 | inactive | –
38 | COc1ccc(OC(F)(F)F)cc1CN[C@H]1CCCN[C@H]1c1ccccc1 | inactive | –
39 | CC(=O)[C@@]1(O)CC[C@H]2[C@@H]3CCC4=CC(=O)CC[C@]4(C)[C@H]3CC[C@@]21C | inactive | –
40 | CC(=O)OC1CC(C)OC(C)O1 (stereo not given) | inactive | –
